Results on 16 compounds are retold here after PubChem BioAssay (NCATS).

Assay [1] in a line: AP1 Signaling Pathway (AID 357).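 Also: ME-180 reporter cells stimulated with EGF at its EC50 level; % is scaled to controls: 0 for no effect and ±100 for the full control effect.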 In outline: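 First, ME-180 AP-1-bla cells were cultured overnight at 37 °C in low-serum Opti-MEM. Next, titrated compounds with EC50 EGF were incubated 5 hours. Finally, CCF4 was added for 2.5 hours and the 460/530 nm ratio recorded.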
A short description of assay [2]: NFAT Signaling Pathway (AID 444).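 Also: carbachol stimulus at about its EC50 of 1 µM final; % is scaled to controls: 0 for no effect and ±100 for the full control effect.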 The note with it: Jurkat NFAT-bla M1, carbachol, beta-lactamase ratio, 5 h. In short, it runs like this: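 Jurkat cells carrying an NFAT-driven β-lactamase reporter and co-transfected muscarinic M1 receptor were treated with compound plus carbachol (1 uM final, an EC50 level) for 5 h at 37 °C. CCF4 loading followed for 1 h at RT; 460/530 nm ratio gave %activity.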

Assay [3] deals with Glucocorticoid receptor (Homo sapiens) (UniProt P04150). The experiment in a line: GR-GFP Redistribution (AID 450;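 active = compounds whose dose series gives a full or clear partial fitted curve of increased nuclear translocation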; also: potency is read from the fitted curve at half-maximal effect). The note with it: U2OS GR-GFP nuclear translocation, laser cytometry, 2 h.
Sequence of Glucocorticoid receptor (Homo sapiens) (P04150 whole entry, looked up, the tested form may be a part): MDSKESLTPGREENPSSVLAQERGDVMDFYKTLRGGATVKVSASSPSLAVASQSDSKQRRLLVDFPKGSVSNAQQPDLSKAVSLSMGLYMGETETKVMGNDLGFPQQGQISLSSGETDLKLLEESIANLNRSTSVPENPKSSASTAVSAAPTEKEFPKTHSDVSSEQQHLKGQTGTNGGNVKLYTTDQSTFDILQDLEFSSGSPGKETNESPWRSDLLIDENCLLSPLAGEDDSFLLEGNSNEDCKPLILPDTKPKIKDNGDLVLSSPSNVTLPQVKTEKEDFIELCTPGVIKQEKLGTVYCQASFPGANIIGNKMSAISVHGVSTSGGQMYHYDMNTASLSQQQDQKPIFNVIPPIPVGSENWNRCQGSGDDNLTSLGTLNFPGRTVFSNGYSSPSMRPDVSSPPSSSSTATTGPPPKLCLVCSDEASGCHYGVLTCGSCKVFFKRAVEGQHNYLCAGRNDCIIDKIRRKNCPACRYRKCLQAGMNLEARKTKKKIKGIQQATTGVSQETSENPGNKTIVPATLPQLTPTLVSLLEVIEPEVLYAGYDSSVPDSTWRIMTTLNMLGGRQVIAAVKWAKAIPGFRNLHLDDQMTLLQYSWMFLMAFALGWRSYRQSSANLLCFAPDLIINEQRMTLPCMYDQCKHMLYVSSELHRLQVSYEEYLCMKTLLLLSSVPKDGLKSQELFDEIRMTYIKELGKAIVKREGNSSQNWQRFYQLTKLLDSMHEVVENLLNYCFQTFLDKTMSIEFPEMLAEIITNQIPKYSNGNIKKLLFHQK
Assay [4] shares this target. Description: GR-EFC Redistribution (AID 451; calls by dose curve; also: potency is read from the fitted curve at half-maximal effect). The note with it: CHO-K1 GR-EFC translocation, beta-gal luminescence, 2 h. In short, it runs like this: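 CHO-K1 cells stably expressing nuclear-localized β-gal enzyme acceptor and GR fused C-terminally to the enzyme donor fragment; ligand-driven nuclear translocation restores β-gal by complementation. Compounds titrated up to 46 uM final, 2 h at 37 °C; luminescence read.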

The target of assay [5] is Mitogen-activated protein kinase 10 (Mus musculus) (UniProt Q61831). The experiment in a line: JNK3 AlphaScreen Assay (AID 530).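 Also: kinase came from lysate of stimulated human HepG2 cells; signal reports phosphorylation of biotinylated GST-cJun 1-79 at Ser73 with 10 µM ATP; % is scaled to controls: 0 for no effect and ±100 for the full control effect.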 In short, it runs like this: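 JNK3 came from HepG2 lysates pre-activated with IL-1beta and TNF-alpha and phosphorylated biotinylated GST-cJun (1-79) at 10 uM ATP, pH 7.6, room temperature. Compounds were titrated. AlphaScreen signal used anti-phospho-cJun (Ser73) antibody.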

Assay [6] addresses Cytochrome P450 1A2 (Homo sapiens) (UniProt P05177). Description: p450-cyp1a2 (AID 410; calls by dose curve; also: potency is read from the fitted curve at half-maximal effect;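 as to activity change, negative = inhibition: -100% = full effect of reference inhibitor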). In outline: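 Inhibition was calculated relative to 57 uM furafylline (full inhibition). The reaction used human CYP1A2 at 20nM with Luciferin-ME at its Km, 100uM, driven by an NADPH-regenerating system for 60 min at room temperature.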
Assay [7] is described as follows: Stat Signaling Pathway (AID 446).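 Also: ME-180 cervical cancer cells given 40 pM IL-6 alongside compound; SIE-controlled beta-lactamase reporter measured as 460/530 nm FRET emission ratio; % is scaled to controls: 0 for no effect and ±100 for the full control effect.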 The conditions noted are these: ME-180 SIE beta-lactamase reporter, IL-6 stimulated, 5 h; at 38 µM (top of the series) unless noted. In outline: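 Reporter line: ME-180 cervical carcinoma, SIE-beta-lactamase. Treatment: compound with 40 pM IL-6, 5 hrs, 37 C, in low-serum OPTI-MEM with 10 mM HEPES pH 7.3. Detection: 460/530 nm fluorescence.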

The nature of assay [8]: Cell Viability - BJ (AID 421; calls by dose curve;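 also: potency is read from the fitted curve at half-maximal effect; cells exposed to compound for 40 hours at 37 °C before readout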). The note with it: BJ fibroblast viability, qHTS. In short, it runs like this: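 Cytotoxicity as drop in intracellular ATP (CellTiter-Glo, 20 min RT) after 40 hr compound exposure of BJ fibroblasts at 37 °C. Titrations scaled between DMSO and 100 uM tamoxifen, Hill-fitted for AC50.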
Assay [9] is described as follows: Cell Viability - Jurkat (AID 426;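 active = dose-dependent loss of cell ATP signal giving a full or clear fitted curve, ranked by lower potency value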;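 also: potency is read from the fitted curve at half-maximal effect; cells exposed to compound for 40 hours at 37 °C before ATP read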). The note with it: qHTS. In short, it runs like this:
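Seed 5000 Jurkat E6-1 cells/well; add compound; incubate 40 hr at 37 °C; add CellTiter-Glo; wait 20 min at room temperature; read luminescence. Fit concentration-response with Hill equation for AC50.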

The nature of assay [10]: Cell Viability - Hek293 (AID 427;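 active = compounds whose dose-response curve shows a full or clear partial loss of cell viability, called from curve shape rather than a numeric limit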;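 also: potency is read from the fitted curve at half-maximal effect; cells exposed to compound for 40 hours at 37 °C before reading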). The conditions noted are these: qHTS. In short, it runs like this:
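Luminescent ATP content (CellTiter-Glo, 20 min at room temperature) was measured after a 40 hr, 37 °C compound exposure of HEK293 cells. AC50 values came from Hill-equation fits of qHTS concentration-response data normalized to DMSO and 100 uM tamoxifen.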

Assay [11] in a line: Cell Viability - HepG2 (AID 433; calls by dose curve;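 also: potency is read from the fitted curve at half-maximal effect; cells exposed to compound for 40 hours; potency for ATP loss meaning cytotoxicity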). The conditions noted are these: qHTS. In short, it runs like this:
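ATP luminescence (CellTiter-Glo) after 40 h compound exposure, 37 °C, HepG2, 1500 cells/well, complete medium. Normalized: DMSO = basal, 100 uM tamoxifen = 100% inhibition. AC50 via standard Hill equation.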

The nature of assay [12]: Cell Viability - MRC5 (AID 434; calls by dose curve;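 also: potency is read from the fitted curve at half-maximal effect; cells exposed to compound for 40 hours at 37 °C; potency reflects cytotoxicity seen as loss of intracellular ATP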). The conditions noted are these: MRC5 lung fibroblast viability, qHTS. In outline:
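MRC5 normal human lung fibroblasts (1500/well) were treated with compounds for 40 hr at 37 °C in complete medium, and viable cells were measured as intracellular ATP by CellTiter-Glo luminescence. AC50 came from Hill fits, normalized to DMSO and 100 uM tamoxifen.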

Assay [13] is described as follows: Cell Viability - SK-N-SH (AID 435; calls by dose curve; also: potency is read from the fitted curve at half-maximal effect). The conditions noted are these: SK-N-SH neuroblastoma cell viability qHTS. In short, it runs like this: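 CellTiter-Glo ATP luminescence, 20 min RT read; cells pre-plated 5 hr, compound 40 hr at 37 °C, 1500 cells/well, complete medium. Normalized DMSO = 0, 100 uM tamoxifen = 100% inhibition; Hill-fit AC50.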
Assay [14] can be described thus: Cell Viability - NIH 3T3 (AID 541; active = well fitted curve in the direction sought with a large enough effect; an effect the other way counts as inactive or inconclusive;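 also: cells exposed to compound for 40 hours; plate controls were DMSO alone for no effect and tamoxifen positive control for full effect; nearly all actives have a fitted effect of over 25% in size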). The conditions noted are these: NIH 3T3 cell viability, qHTS; activity change, negative = cytotoxicity: at 92.2 µM (top of the series). In outline:
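AC50 values reflect concentration-dependent loss of intracellular ATP in NIH 3T3 cells after 40 hr treatment in complete culture medium, quantified by luciferase-based luminescence.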

Assay [15] in a line: Cell Viability - HUV-EC-C (AID 542; active = well fitted curve in the direction sought with a large enough effect; an effect the other way counts as inactive or inconclusive;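 also: cells exposed to compound for 40 hours; % is scaled to controls: 0 for no effect and ±100 for the full control effect; nearly all actives have a fitted effect of over 35% in size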). In outline: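 Decrease in cellular ATP, quantified by luciferase luminescence, reflects toxicity in normal human vascular endothelial HUV-EC-C cells given compound for 40 hr in complete culture medium. Values are AC50s from concentration-response curves.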
Assay [16] can be described thus: Cell Viability - H-4-II-E (AID 543; active = well fitted curve in the direction sought with a large enough effect; an effect the other way counts as inactive or inconclusive;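 also: cells exposed to compound for 40 hours; % is scaled to controls: 0 for no effect and ±100 for the full control effect; nearly all actives have a fitted effect of over 35% in size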). In short, it runs like this:
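Here, cytotoxicity is measured in the rat hepatoma line H-4-II-E as loss of intracellular ATP after 40 hr compound treatment, detected by luciferase luminescence.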

Assay [17] can be described thus: Cell Viability - SH-SY5Y (AID 544; active = well fitted curve in the direction sought with a large enough effect; an effect the other way counts as inactive or inconclusive;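 also: cells exposed to compound for 40 hours; 0% = DMSO alone and -100% = 100 µM tamoxifen; nearly all actives have a fitted effect of over 55% in size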). In short, it runs like this:
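Cytotoxicity is scored as a concentration-dependent fall in intracellular ATP in human SH-SY5Y cells treated 40 hr in complete culture medium. Potency is expressed as AC50 from a Hill equation fit.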

A short description of assay [18]: Cell Viability - Renal Proximal Tubule (AID 545; active = well fitted curve in the direction sought with a large enough effect; an effect the other way counts as inactive or inconclusive;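 also: cells exposed to compound for 40 hours; 0% = DMSO only and -100% = 100 µM tamoxifen; nearly all actives have a fitted effect of over 40% in size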). The note with it: renal proximal tubule cells viability; activity change, negative = cytotoxicity: at 91.7 µM (top of the series). In short, it runs like this:
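Rat kidney proximal tubule cells, freshly isolated; 1000 cells/well, 5 hr settle, compound 40 hr 37 °C. CellTiter-Glo 20 min RT, luminescence read. AC50 by standard Hill fit.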

Assay [19] can be described thus: Cell Viability - Mesenchymal (AID 546; active = well fitted curve in the direction sought with a large enough effect; an effect the other way counts as inactive or inconclusive;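 also: cells exposed to compound for 40 hours before reading; 0% = DMSO only and -100% = 100 µM tamoxifen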). In short, it runs like this:
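Normal human renal glomerulus-derived kidney mesenchymal cells, 1000 per well in complete medium, were treated with compounds for 40 hr at 37 °C. Viability was read as intracellular ATP by CellTiter-Glo luminescence; AC50 values came from Hill-equation fits of qHTS concentration-response data.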

Setting [20] is: at 38 µM (top of the series) unless noted.

“And” between values parts separate entries of the source, which are not always exact repeats. Equal entries are not always repeated. Unmarked numbers belong to inactive results. Results filed as inconclusive are left out. The source made the active and inactive calls. Unless noted, calls follow the shape of the dose curve; as a rule, active = well fitted curve in either direction with a large enough effect (not every such curve was filed as active); inconclusive = small, poorly fitted or top-dose-only effect, or another doubt; inactive = flat fitted curve, though single readings scatter.

Sequence of Cytochrome P450 1A2 (Homo sapiens) (P05177 whole entry, looked up): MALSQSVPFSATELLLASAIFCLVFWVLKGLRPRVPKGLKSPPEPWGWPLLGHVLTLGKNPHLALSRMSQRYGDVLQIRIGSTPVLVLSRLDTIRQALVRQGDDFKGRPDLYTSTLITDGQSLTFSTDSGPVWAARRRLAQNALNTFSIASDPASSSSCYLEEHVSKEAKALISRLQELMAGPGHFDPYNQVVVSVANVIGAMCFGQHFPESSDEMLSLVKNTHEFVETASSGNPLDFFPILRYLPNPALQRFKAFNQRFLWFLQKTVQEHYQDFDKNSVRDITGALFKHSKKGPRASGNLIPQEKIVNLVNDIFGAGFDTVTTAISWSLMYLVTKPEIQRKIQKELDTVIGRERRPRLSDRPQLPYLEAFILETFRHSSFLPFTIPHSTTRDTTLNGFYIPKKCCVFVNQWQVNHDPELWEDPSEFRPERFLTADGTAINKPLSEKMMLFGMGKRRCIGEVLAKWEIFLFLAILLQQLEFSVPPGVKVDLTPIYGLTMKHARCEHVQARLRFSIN

Take `Clc1ccc(N2C[C@H]3CC[C@@H](C2)N3)nn1`: the result in assay [1] and in [5] was inactive. The activity change, negative = inhibition in [2] (setting [20]) is -11.9%. Besides, the Potency in assay [3] and in assay [4] was more than 46 µM in each case.
For `Cc1c2ccncc2c(C)c2c1[nH]c1ccccc12`, the compound was called inactive in assay [1] and in assay [5]. For the same compound, the Potency in [6] is 79.4 nM (active) and 20 nM (active); in [3] it was > 46 µM and > 20.6 µM.
With `NC(N)=NOCC[C@H](N)C(=O)O`, the compound was called inactive in assay [1] and in assay [5]. Further, the activity change, negative = inhibition was -0.483% in assay [2] (at 17.2 µM (top of the series)) and 17% in [2] (at 38 µM (top of the series)). Also, the activity, negative = inhibition in assay [7] was 4.59% [at 17.2 µM]. Moreover, in assay [3], the Potency was > 46 µM and > 20.6 µM.
For `C[C@H](N)CN1CCc2ccc(Br)cc21`, the result in assay [1] was inactive. Also, in assay [3], the Potency is more than 46 µM.
Take `NC(=O)COc1c(F)cc(SCCNS(=O)(=O)c2ccccc2)cc1F`: the call in assay [1] and in [5] was inactive. Further, the activity change, negative = inhibition in assay [2] (setting [20]) is 20.9%. Moreover, in assay [3], the Potency is more than 46 µM.
As to `C[C@@H]1O[C@H](C[N+](C)(C)C)CS1`, the compound was called inactive in assay [1] and in assay [5]. Besides, the Potency result in assay [6] was “inactive”. Besides, the Potency in assay [3] was more than 46 µM.
In the case of `O=C(O)c1cc[c]([Hg][Cl])cc1`, the compound was called inactive in assay [1] and in [5]. Also, the Potency is 3.16 µM (active) in assay [6], more than 46 µM in [3] and more than 46 µM in [4].
Turning to `C[N+]1(C)CCc2cc3c(cc2[C@H]1[C@@H]1OC(=O)c2c1ccc1c2OCO1)OCO3`, the call in [1] was inactive. The activity change, negative = inhibition in assay [2] (setting [20]) is -19.2% [at 17.2 µM]. Moreover, the Potency in [3] was more than 20.6 µM.
`O=c1c2ccccc2[se]n1-c1ccccc1`: the compound was called inactive in assay [1]. The Potency in [6] is 3.98 µM (active) and 794 nM (active); in assay [3] it was > 46 µM and > 20.6 µM; in assay [4], > 46 µM and > 20.6 µM.
`CCCn1c(C)c(C(=O)c2ccc3ccccc3c2)c2ccccc21`: the outcome in assay [1] and in [5] was inactive. Also, the Potency is 6.31 µM (active) in assay [6], more than 46 µM in assay [3] and more than 46 µM in assay [4]. In addition, the activity, negative = inhibition in assay [7] was -13.9%.
As for `C[C@@H](Cc1ccccc1)NCCC(c1ccccc1)c1ccccc1`, the outcome in [1] and in assay [5] was inactive. For the same compound, the activity, negative = inhibition in assay [7] was -3.28% [at 17.2 µM].
As for `Nc1ccc(CCN2CCN(c3cccc(C(F)(F)F)c3)CC2)cc1`, the call in assay [1] and in [5] was inactive. Besides, the Potency in assay [6] was 10 µM (active); in assay [3], more than 46 µM.
Take `O=P(O)(O)C(Cl)(Cl)P(=O)(O)O`: the compound was called inactive in assay [1] and in assay [5]. For the same compound, in assay [6], the Potency entry is “inactive”. Also, in assay [2] (setting [20]), the activity change, negative = inhibition was 10.1%.
On to `C[C@@H]1[C@@H]2Cc3ccc(O)cc3[C@@]1(C)CCN2CC1CC1`, for which the outcome in [1] and in assay [5] was inactive. Besides, the Potency entry in [6] was “inactive”. Besides, in assay [3], the Potency is more than 46 µM.
For `CCCN(CCC)CCc1ccc(O)c(O)c1`, the result in assay [1] and in assay [5] was inactive. For the same compound, the activity change, negative = inhibition in assay [2] (setting [20]) was -10.2%. For the same compound, the Potency in [3] is more than 46 µM.
Regarding `O=C1CCO1`, the Potency in assay [8], in [9], in [10], in assay [11], in assay [12] and in [13] was more than 92 µM in each case. Also, the compound was called inactive in [5]. Moreover, the Potency result in assay [14], in assay [15], in assay [16], in [17], in assay [18] and in assay [19] was “inactive” in each case.
